FLuc counter = firefly luciferase modulation, counter-screen for miR-21 project. P08659. purified FLuc, Km substrates, luminescence inhibition. Potency, µM (titrated, usually from 57.5 µM), for inactives: at the highest dose activity change, negative = inhibition, most hits filed as inhibitors. actives 6.9% (n = 360,000);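 further: plate controls were vehicle for no effect and reference inhibitor for full effect; nearly all actives have a fitted effect of over 55% in size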
Target sequence (P08659 whole entry, looked up): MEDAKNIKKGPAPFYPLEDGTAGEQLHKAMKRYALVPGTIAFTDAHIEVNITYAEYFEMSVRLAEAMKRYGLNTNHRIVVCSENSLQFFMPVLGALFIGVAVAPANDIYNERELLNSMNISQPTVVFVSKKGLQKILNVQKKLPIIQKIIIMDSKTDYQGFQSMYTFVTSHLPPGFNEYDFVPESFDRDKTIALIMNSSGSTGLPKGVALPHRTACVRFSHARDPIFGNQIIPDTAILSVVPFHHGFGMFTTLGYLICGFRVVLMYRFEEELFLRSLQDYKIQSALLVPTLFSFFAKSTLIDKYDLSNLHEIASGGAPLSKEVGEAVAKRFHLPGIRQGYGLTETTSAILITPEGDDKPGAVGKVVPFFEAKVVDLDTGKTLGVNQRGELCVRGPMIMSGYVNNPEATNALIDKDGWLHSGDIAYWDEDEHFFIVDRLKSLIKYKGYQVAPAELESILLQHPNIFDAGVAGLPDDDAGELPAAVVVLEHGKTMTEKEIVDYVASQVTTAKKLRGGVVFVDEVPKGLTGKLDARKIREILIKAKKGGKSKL
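Purified P. pyralis luciferase, 10 nM final, with Km-level 10 uM D-luciferin and 10 uM ATP in 50 mM Tris acetate pH 7.5, 10 mM Mg acetate, 0.01% Tween-20, 0.05% BSA; 6-point qHTS titration about 60 µM downward; luminescence read.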
NPC1 promoter act = activates the NPC1 promoter | Huh7 NPC1 promoter luciferase reporter, 24 h | Potency, µM (titrated, usually from 9.22 µM), for inactives: top-dose activation, hits mostly activators | actives 2.4% (n = 320,000) | AID 485313; further: % of control where 0% means no effect; nearly all actives have a fitted effect of over 60% in size
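Luminescence from an NPC1 promoter-driven luciferase reporter in stably transfected Huh7 cells was measured after 24 h compound treatment at 37 °C, followed by 10 min ambient incubation with luciferase detection reagent.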
Rab9 prom act = activates the Rab9 promoter. Huh7 Rab9 promoter-luciferase reporter, luminescence, 24 h. Potency, µM (titrated, usually from 9.22 µM), for inactives: top-dose activation, negative = inhibition, usual class: activators. actives 2.8% (n = 320,000); further: % of control where 0% means no effect; nearly all actives have a fitted effect of over 60% in size
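Luminescence read-out: Huh7 cells stably expressing Rab9-luciferase, treated 24 h with compound at 37 °C, then lysed with luciferase reagent for 10 min at ambient before reading.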
ELG1 DNA repair = inhibitors of ELG1-dependent DNA repair in HEK293T cells; HEK293T ELG1-luciferase reporter, luminescence, 16 h; DNA damage induced by 5-fluorouridine; AID 504467; Potency, µM (doses to about 46.1 µM), for the others: top-dose activity change, negative = inhibition, hits mostly inhibitors; actives 2.3% (n = 330,000); further: on the % scale 0 is the no-effect control and ±100 the full control effect; nearly all actives have a fitted effect of over 55% in size
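Overnight (16 hr) co-exposure of 2,000 cells/well to 5-fluorouridine and compound at 37 °C preceded detection. Luciferase was quantified via ONE-Glo luminescence; loss of signal denotes inhibition.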
ELG1 genotox = induces genotoxicity in HEK293T cells with luciferase-tagged ELG1; AID 504466; HEK293T ELG1-luciferase reporter, luminescence, 16 h; Potency, µM (top dose mostly 46 µM), without a hit: at the top dose activity change, positive = activation, hits mostly activators; actives 1.3% (n = 330,000); further: % of control where 0% means no effect; nearly all actives have a fitted effect of over 60% in size
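Step 1: seed 2,000 HEK293T ELG1-luciferase cells per well. Step 2: add compound or DMSO, incubate 16 hr at 37 °C. Step 3: ONE-Glo, 30 min at room temperature, read luminescence.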
SMN2 splice enh = enhancers of SMN2 splice variant expression. actives 2.8% (n = 210,000). Potency, µM (top dose mostly 46.1 µM), inactives show at the top dose activity change, positive = activation, hits mostly activators. AID 1458. HEK293 SMN2-luciferase splicing reporter, luminescence, 30-36 h; further: % of control where 0% means no effect; nearly all actives have a fitted effect of over 55% in size
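qHTS luciferase splicing reporter: luminescence rises when SMN2 exon 7 is included in transfected HEK293 cells. Compound exposure lasted 30-36 h at 37C, with 4.5 mM final sodium butyrate as control, followed by a ONE-Glo read.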
Active calls of the source: *; ? = inconclusive; / = not tested or not shown; [ ] = dose if it differs, or a comment. In the library only some 9.3% were active in any assay of this set; here they are far more common. The call rests on the fitted dose curve; in most records, active means well fitted curve in the direction sought with a large enough effect; inconclusive means small, poorly fitted or top-dose-only effect, or another doubt; inactive means no such curve, though single readings can be large; an effect the other way counts as inactive or inconclusive. Potency means the concentration at half of the fitted maximal effect.

SMILES	FLuc counter	NPC1 promoter act	Rab9 prom act	ELG1 DNA repair	ELG1 genotox	SMN2 splice enh
CCc1ccc(C(=O)CSc2nc3cc(S(=O)(=O)N4CCOCC4)ccc3n2CC)cc1	13µM*	4%	1%	11%	5%	-8%
CCC(O)(CC)C(=O)N/N=C/c1cc(Br)cc(Br)c1O	4%	-8%	-4%	23µM*	6%	/
Cc1cc(Cl)ccc1NC(=O)c1cc2ccccn2n1	4.8µM*	/	/	/	/	/
CNC(=O)COC(=O)/C=C/c1cccc(F)c1	-1%	-5%	-2%	15%	0%	5%
CCOc1ccccc1NC(=O)CCCc1ccc(OC)c(C)c1	0%	-3%	-2%	-14%	6%	/
O=C(Nc1nc2ccccc2n1CCOc1ccccc1Cl)c1ccccc1	4.8µM*	/	/	/	/	18%
COc1ccc(C2CC(c3ccccc3)=NN2c2ccc(S(N)(=O)=O)cc2)cc1 (configuration not stated)	9.5µM*	-4%	1%	-6%	-2%	/
CCOC(=O)c1c(C)[nH]c(C(=O)Nc2ccc(C)c(Cl)c2)c1C	2.4µM*	2µM*	4µM*	?	?	11µM*
Cc1ccn2c(Nc3ccc4c(c3)OCO4)c(-c3ccc(C)o3)nc2c1	24µM*	/	/	/	/	1%
CC(/C=N/Nc1nc(N2CCCCC2)nc(N2CCCCC2)n1)=C\c1ccccc1	3%	11%	-1%	8%	-5%	-29%
Cc1ccc(S(=O)(=O)Nc2cccc(C(=O)NCc3ccccn3)c2)cc1F	-1%	1%	4%	?	2%	/
CCOC(=O)c1cc(-c2ccc(C)cc2)n(CCC(=O)Nc2ccc(OC)c(OC)c2)c1C	-19%	/	/	/	/	-14%
Cc1ccccc1N=C1SCCN1C(=O)CN1C(=O)NC2(CCCC2)C1=O	-1%	-3%	-7%	-13%	-4%	/
O=C(CSc1ncn(-c2ccccc2)n1)Nc1nc2c(s1)CCCC2	-24%	2%	-9%	?	?	?
O=C(COC(=O)c1ccc2ccccc2n1)c1ccccc1	6.7µM*	-2%	-3%	-10%	-17%	-20%
Cc1ccc(CSc2nc3cccnc3n2Cc2ccc(C(=O)NCc3cccs3)cc2)cc1	0.95µM*	/	/	/	/	/
CCC(C(=O)OC)n1nnc2sc(-c3ccccc3)cc2c1=O (configuration not stated)	19µM*	/	/	/	/	-1%
O=C(CSc1ccc2ccccc2n1)N/N=C/c1ccccc1O	?	-5%	-4%	16µM*	10%	/
COc1ccc(OC)c(NC(=O)c2ccc(OCC(=O)N3CCOCC3)c(OC)c2)c1	0%	-7%	1%	-13%	1%	/
C/C(=N\Nc1ccc(Cl)c(C(=O)O)c1)c1cc2ccccc2o1	27µM*	18%	?	?	?	25%
CCNC(=O)COc1ccc(-c2ccccc2)cc1	19µM*	?	?	?	?	?
O=C(O)CSc1cc(NS(=O)(=O)c2cccc([N+](=O)[O-])c2)c2ccccc2c1O	?	-30%	-29%	23µM*	-15%	/
Cn1c2ccccc2c2cc(/C=N/NC(=O)c3ccc(N)cc3)ccc21	11µM*	-2%	12%	?	-14%	/
Cc1ccc(OCC(=O)NNC(=O)Cc2ccc(S(=O)(=O)N3CCOCC3)s2)cc1	-2%	5%	16%	3%	-2%	/
Cc1cccc(C(=O)N2CCN(c3ncnc4c3cnn4-c3ccccc3)CC2)c1	-1%	5%	0%	15µM*	-14%	-79%
SMILES	FLuc counter	NPC1 promoter act	Rab9 prom act	ELG1 DNA repair	ELG1 genotox	SMN2 splice enh
CN(c1ccc(C(=O)Nc2cccnc2)cc1)S(=O)(=O)c1ccccc1	3%	-3%	-1%	-25%	-12%	/
CCc1ccc(NC(=O)C2CCN(S(=O)(=O)c3c(C)noc3/C=C\c3ccc(OC)cc3)CC2)cc1	0%	/	/	/	/	0%
Oc1[nH]c2ccccc2c1C=Nc1ccc2c(c1)OCO2	7.6µM*	2µM*	1.8µM*	?	?	0.89µM*
O=C(COC(=O)c1ccco1)Nc1ccc2c(c1)OCCO2	2.4µM*	-3%	1%	5%	1%	-1%
COc1ccc(C)cc1NC(=O)Nc1ccc2c(c1)CCC2	9.5µM*	2%	0%	9%	3%	/
CCN(CC(=O)Nc1c(F)cccc1F)C(=O)Cc1ccc(S(=O)(=O)N2CCOCC2)s1	9%	2%	-4%	30%	3%	/
CCOC(=O)c1ccc(NC(=O)c2ccc(C)c(S(=O)(=O)N3CCOCC3)c2)cc1	-4%	-18%	-30%	4.6µM*	-24%	-62%
COC(=O)Nc1nc2ccc(Br)cc2s1	-10%	28%	1.4µM*	?	?	26%
COC(=O)Nc1ccc(OCc2ccccc2)cc1	-1%[2.3 µM]	?	2.8µM*	?	?	13µM*
C=CCN1C(=O)C(Cc2ccccc2Cl)SC1=Nc1ccc(C(=O)O)cc1 (configuration not stated)	2%	-1%	-3%	?	3%	/
COc1ccc(NS(=O)(=O)c2cn(C)c(=O)n(C)c2=O)cc1	-2%	-27%	-2%	-1%	3%	/
O=Cc1cn(-c2ccccc2)nc1-c1cc2ccccc2oc1=O	-1%	12%	13%	?	5%	-18%
C/C(=N\NC(=O)c1ccncc1)C12CC3CC(CC(C3)C1)C2	-3%	2%	0%	-15%	-1%	-3%
O=C(OCC(=O)c1ccc[nH]1)c1ccc(Cl)c(Cl)c1	/	/	/	20%	-2%	/
O=C(c1ccco1)N1CCN(C(=O)c2ccc(COc3ccc4c(c3)CCC4)o2)CC1	?	19%	?	?	-7%	14%
COc1ccc(C(=O)Nc2nc(N)n(-c3ccccc3)n2)cc1	17µM*	4%	4%	?	15%	2%
Cc1cc(/C=C2/SC(=O)NC2=O)c(C)n1-c1ccc(N2CCOCC2)cc1	-6%	8%	-4%	?	-1%	-25%
CCc1ccc(CNC(=O)c2cc3n(n2)CCCN(Cc2ccccc2)C3=O)cc1	-12%	/	/	/	/	-54%
O=C(CSc1ncc(-c2ccc(F)cc2)n1Cc1ccco1)Nc1ccc2c(c1)OCO2	19µM*	/	/	/	/	-1%
O=C(CCC(=O)c1ccccc1)NCc1ccccc1	-16%	3%	-2%	-6%	-1%	/
COCCn1c(C)cc(C(=O)COC(=O)c2c(C)nn(Cc3ccccc3)c2C)c1C	?	-5%	-18%	?	-5%	/

High-throughput results as filed in PubChem.
